Data on 39 targets can be found in the supplement of paper PMC10849652.

Of roughly 8,800 targets only a part is listed; those with a hit were picked by preference. About 0.5% of all pairs of compound and target were hits.

Chain of UniProt O43709 (O43709 whole entry, looked up): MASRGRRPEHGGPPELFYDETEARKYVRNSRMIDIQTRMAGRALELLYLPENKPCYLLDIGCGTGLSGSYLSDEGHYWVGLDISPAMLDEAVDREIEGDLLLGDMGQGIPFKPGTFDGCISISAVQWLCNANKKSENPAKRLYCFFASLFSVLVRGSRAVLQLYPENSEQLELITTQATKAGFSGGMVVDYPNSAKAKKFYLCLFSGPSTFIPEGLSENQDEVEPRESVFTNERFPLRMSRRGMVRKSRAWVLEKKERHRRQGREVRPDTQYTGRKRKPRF
Chain of UniProt P21953 (P21953 whole entry, looked up): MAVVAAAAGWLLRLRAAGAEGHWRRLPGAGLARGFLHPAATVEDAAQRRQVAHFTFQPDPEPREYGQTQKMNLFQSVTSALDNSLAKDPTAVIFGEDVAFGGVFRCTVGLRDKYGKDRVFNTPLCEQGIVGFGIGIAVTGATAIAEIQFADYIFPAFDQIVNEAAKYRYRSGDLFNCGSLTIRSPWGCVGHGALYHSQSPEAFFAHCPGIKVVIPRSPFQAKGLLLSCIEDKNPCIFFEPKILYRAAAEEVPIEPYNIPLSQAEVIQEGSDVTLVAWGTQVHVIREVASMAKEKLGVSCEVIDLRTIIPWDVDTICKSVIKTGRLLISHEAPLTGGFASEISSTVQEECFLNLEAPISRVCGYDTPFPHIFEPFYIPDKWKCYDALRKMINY
Chain of UniProt O14981 (O14981 whole entry, looked up): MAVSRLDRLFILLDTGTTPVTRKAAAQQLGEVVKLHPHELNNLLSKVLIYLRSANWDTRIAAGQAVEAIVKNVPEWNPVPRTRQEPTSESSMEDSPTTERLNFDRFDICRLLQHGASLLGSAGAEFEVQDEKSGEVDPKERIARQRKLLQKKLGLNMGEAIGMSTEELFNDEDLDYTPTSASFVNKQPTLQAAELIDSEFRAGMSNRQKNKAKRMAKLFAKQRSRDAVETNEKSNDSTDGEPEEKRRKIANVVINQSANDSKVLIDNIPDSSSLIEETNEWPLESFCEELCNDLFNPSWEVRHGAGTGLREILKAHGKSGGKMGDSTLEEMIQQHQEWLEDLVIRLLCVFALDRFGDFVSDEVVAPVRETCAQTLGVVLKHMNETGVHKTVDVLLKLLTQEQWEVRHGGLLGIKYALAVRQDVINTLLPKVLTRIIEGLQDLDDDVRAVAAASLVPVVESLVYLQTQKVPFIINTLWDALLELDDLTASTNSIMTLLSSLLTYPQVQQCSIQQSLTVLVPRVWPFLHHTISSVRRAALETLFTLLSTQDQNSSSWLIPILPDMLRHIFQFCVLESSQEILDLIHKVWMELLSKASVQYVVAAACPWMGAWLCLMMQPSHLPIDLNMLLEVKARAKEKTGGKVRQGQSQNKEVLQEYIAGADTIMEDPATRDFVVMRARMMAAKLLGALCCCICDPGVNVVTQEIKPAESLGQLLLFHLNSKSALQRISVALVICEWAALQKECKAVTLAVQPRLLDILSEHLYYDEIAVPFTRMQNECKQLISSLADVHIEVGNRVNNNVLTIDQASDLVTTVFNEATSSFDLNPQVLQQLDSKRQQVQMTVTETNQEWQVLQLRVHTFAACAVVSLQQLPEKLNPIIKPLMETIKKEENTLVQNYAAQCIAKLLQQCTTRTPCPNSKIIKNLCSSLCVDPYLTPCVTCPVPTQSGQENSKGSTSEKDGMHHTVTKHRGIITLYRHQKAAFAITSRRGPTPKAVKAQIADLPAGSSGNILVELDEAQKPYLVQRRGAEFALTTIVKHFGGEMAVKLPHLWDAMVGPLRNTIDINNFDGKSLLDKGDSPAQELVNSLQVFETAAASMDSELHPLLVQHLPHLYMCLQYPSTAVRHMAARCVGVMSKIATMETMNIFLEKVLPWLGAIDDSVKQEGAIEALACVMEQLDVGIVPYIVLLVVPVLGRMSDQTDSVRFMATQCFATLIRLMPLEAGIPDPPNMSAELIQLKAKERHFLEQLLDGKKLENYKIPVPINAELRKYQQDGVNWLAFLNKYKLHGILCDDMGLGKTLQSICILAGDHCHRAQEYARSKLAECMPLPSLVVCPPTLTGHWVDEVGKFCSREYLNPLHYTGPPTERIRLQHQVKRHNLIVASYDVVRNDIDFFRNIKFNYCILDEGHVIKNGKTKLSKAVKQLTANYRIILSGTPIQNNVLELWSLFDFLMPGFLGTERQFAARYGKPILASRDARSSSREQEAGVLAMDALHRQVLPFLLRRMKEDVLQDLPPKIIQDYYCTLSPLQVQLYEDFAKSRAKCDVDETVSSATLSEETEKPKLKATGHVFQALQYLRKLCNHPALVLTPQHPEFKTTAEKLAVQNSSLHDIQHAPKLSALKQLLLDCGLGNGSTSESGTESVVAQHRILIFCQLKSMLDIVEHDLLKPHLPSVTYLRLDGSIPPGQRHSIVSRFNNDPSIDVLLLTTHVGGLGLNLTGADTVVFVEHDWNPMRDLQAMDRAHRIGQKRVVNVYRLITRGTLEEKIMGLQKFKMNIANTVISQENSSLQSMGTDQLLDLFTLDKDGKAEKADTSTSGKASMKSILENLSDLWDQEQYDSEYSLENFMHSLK
Chain of UniProt P20248 (P20248 whole entry, looked up): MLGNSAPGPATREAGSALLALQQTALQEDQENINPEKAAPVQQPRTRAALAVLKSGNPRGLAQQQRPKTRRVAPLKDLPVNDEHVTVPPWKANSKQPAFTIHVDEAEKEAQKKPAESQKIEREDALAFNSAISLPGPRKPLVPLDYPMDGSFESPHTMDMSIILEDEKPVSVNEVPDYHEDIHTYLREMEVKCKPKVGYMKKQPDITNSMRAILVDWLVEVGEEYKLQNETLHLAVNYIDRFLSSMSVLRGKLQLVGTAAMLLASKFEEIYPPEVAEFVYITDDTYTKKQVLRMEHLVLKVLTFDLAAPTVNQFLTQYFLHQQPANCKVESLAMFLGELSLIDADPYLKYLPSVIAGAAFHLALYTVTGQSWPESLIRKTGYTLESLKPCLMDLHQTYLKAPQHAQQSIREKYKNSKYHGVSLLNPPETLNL
Chain of UniProt Q14692 (Q14692 whole entry, looked up): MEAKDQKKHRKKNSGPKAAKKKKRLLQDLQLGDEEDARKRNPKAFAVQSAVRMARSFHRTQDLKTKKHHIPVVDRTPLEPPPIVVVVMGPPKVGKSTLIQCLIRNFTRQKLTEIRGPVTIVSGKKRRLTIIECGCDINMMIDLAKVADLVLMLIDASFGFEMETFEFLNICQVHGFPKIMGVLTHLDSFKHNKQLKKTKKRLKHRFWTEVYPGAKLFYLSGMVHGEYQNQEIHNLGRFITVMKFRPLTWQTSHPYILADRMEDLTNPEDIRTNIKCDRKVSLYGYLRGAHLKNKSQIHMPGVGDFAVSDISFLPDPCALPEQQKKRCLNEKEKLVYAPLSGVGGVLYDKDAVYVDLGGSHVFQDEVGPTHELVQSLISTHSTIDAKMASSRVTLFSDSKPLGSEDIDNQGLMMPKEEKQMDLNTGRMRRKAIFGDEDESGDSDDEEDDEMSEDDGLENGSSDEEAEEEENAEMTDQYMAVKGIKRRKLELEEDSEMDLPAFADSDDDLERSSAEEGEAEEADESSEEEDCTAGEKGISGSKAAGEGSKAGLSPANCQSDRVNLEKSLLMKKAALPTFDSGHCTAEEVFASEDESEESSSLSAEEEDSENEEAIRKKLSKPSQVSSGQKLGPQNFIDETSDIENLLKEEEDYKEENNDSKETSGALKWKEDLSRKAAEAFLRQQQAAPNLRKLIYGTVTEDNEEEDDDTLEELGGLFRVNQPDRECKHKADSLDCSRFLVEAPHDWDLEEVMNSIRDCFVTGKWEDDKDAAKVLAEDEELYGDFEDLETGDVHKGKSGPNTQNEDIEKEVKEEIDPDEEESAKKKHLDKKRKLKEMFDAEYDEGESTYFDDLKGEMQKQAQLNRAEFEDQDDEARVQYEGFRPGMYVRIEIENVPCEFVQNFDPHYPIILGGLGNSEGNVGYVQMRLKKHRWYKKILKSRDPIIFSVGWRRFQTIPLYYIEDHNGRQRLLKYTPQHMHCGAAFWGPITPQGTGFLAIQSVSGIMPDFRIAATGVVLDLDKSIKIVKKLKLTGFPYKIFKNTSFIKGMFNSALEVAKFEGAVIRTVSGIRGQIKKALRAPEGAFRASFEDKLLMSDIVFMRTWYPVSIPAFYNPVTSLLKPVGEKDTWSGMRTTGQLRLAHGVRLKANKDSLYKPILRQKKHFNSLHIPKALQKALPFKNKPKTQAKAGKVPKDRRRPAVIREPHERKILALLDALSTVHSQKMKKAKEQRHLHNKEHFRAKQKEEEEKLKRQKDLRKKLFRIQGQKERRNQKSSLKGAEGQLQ
Chain of UniProt Q9Y487 (Q9Y487 whole entry, looked up): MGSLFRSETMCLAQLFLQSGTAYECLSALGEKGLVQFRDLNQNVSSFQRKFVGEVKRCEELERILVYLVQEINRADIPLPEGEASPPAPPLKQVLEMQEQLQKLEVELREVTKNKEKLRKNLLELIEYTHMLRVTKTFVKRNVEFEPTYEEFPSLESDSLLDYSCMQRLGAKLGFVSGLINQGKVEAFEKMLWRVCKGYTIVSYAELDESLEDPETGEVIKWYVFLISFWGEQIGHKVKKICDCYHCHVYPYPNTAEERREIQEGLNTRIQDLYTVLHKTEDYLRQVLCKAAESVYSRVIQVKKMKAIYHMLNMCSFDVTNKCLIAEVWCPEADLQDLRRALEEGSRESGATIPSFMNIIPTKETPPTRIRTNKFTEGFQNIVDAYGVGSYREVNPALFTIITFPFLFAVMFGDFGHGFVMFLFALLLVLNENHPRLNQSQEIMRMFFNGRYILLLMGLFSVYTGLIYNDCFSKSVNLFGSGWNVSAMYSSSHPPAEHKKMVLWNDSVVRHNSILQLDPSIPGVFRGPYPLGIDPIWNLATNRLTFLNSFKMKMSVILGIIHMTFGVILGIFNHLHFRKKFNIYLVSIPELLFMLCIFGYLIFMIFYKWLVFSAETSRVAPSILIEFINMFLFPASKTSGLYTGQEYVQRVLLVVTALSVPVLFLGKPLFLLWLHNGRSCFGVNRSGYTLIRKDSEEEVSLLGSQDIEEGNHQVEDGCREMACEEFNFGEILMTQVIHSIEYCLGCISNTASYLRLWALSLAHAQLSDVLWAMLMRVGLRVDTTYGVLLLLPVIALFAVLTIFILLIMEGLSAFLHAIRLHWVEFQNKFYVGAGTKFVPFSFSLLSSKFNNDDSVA

Compound in the first experiment: CS(=O)(=O)N1CCN(Cc2cc3nc(-c4cccc5[nH]ncc45)nc(N4CCOCC4)c3s2)CC1 [pictilisib]
Nature of the experiment: log2 fold change, soluble protein after heating vs DMSO (PISA); higher = thermal stabilisation; K562 lysate, 10 uM; active = over 0.2 and 3.5 SD of the protein, either way, in both replicates (recomputed). The procedure, abridged: (§1)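 Log-two fold change in thermal stability relative to solvent controls is reported from duplicates. For each sample, crude K562 extract from dounce-homogenised pellets in PBS pH 7.4 with 1 mM MgCl2, at 1 mg/mL protein, was treated with 10 μM compound for 30 min. Aliquots heated for 3 min across 48°C-58°C were pooled, brought to 0.5% NP-40 at 4°C and cleared at 21,000xg for 90 min. The supernatant was quantified by TMTpro 16plex LC-MS/MS with channel sums equalised.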
As to CD63 (UniProt P08962), the log2 fold change is -0.256 (inactive).
Take ATR (UniProt Q13535): the log2 fold change is 0.408 (active).
The same measure, in the same setting: the result for CCDC47 (UniProt Q96A33) reads 0.005 (inactive).
Still for that read-out and setting: as for CCNA2 (UniProt P20248), the figure is -0.029 (inactive); as for CHD4 isoform 2 (UniProt Q14839), -0.004 (inactive); as for CENPQ (UniProt Q7L2Z9), 0.015 (inactive).
As for BLM (UniProt P54132), the log2 fold change was -0.068 (inactive).
With ATP6V0A2 (UniProt Q9Y487), the log2 fold change was -0.047 (inactive).
Same read-out and setting: the result for BTAF1 (UniProt O14981) reads -0.043 (inactive); that for CDC42EP4 (UniProt Q9H3Q1), 0.029 (inactive).
Still for that read-out and setting: as for BMS1 (UniProt Q14692), the figure is -0.052 (inactive); as for CDK9 isoform 2 (UniProt P50750), 0.034 (inactive).
Still for that read-out and setting: as for C12orf45 (UniProt Q8N5I9), the figure is -0.031 (inactive); as for BCKDHB (UniProt P21953), -0.043 (inactive).
As to CDC45 isoform 3 (UniProt O75419), the log2 fold change was -0.014 (inactive).
On to BUD23 isoform 3 (UniProt O43709), for which the log2 fold change is -0.017 (inactive).
Regarding CARD9 (UniProt Q9H257), the log2 fold change is -0.035 (inactive).

Compound in another experiment: C[C@@H](Oc1cc(-c2cnn(C3CCNCC3)c2)cnc1N)c1c(Cl)ccc(F)c1Cl [crizotinib]
Described as above. The procedure, abridged:
as §1
Regarding BRD4 (UniProt O60885), the log2 fold change was -0.03 (inactive).
The same measure, in the same setting: as for CAMKK1 isoform 2 (UniProt Q8N5S9), the figure is -0.023 (inactive).
Still for that read-out and setting: as for ATG13 isoform 2 (UniProt O75143), the figure is -0.022 (inactive); as for ATAD1 (UniProt Q8NBU5), -0.022 (inactive).
Consider BSDC1 (UniProt Q9NW68), for which the log2 fold change is 0.012 (inactive).
Same read-out and setting: as for ATP5PF isoform 2 (UniProt P18859), the figure is 0.054 (inactive); as for CAD (UniProt P27708), -0.038 (inactive).
Still for that read-out and setting: as for CHCHD2 (UniProt Q9Y6H1), the figure is 0.119 (inactive); as for CHCHD4 isoform 2 (UniProt Q8N4Q1), -0.085 (inactive).
On the same count and under the same terms, the result for CCNC (UniProt P24863) reads -0.037 (inactive); that for CELF2 isoform 3 (UniProt O95319), 0.072 (inactive); that for CEP120 (UniProt Q8N960), -0.034 (inactive).
Regarding CCDC25 (UniProt Q86WR0), the log2 fold change is -0.015 (inactive).
The same measure, in the same setting: the result for CELF1 isoform 4 (UniProt Q92879) reads 0.032 (inactive); that for BNIP1 (UniProt Q12981), -0.062 (inactive); that for CHD5 (UniProt Q8TDI0), -0.03 (inactive).
Same read-out and setting: as for ATP2B4 (UniProt P23634), the figure is 0.018 (inactive); as for CANX isoform 2 (UniProt P27824), -0.002 (inactive); as for BCKDK (UniProt O14874), 0.096 (inactive).
CCAR2 (UniProt Q8N163): the log2 fold change is -0.067 (inactive).
CDC40 (UniProt O60508): the log2 fold change was -0.053 (inactive).
Still for that read-out and setting: as for CDK5RAP2 (UniProt Q96SN8), the figure is -0.035 (inactive); as for CD63 (UniProt P08962), 0.036 (inactive).
Still for that read-out and setting: the result for ATR (UniProt Q13535) reads -0.1 (inactive).
CCDC47 (UniProt Q96A33): the log2 fold change was -0.016 (inactive).
As for CCNA2 (UniProt P20248), the log2 fold change was -0.035 (inactive).
On the same count and under the same terms, as for CHD4 isoform 2 (UniProt Q14839), the figure is -0.007 (inactive).
CENPQ (UniProt Q7L2Z9): the log2 fold change was -0.028 (inactive).
With BLM (UniProt P54132), the log2 fold change was -0.003 (inactive).
The same measure, in the same setting: as for ATP6V0A2 (UniProt Q9Y487), the figure is -0.016 (inactive); as for BTAF1 (UniProt O14981), -0.041 (inactive); as for CDC42EP4 (UniProt Q9H3Q1), -0.017 (inactive).
For the target BMS1 (UniProt Q14692), the log2 fold change is -0.058 (inactive).
In the case of CDK9 isoform 2 (UniProt P50750), the log2 fold change is 0.067 (inactive).
Regarding C12orf45 (UniProt Q8N5I9), the log2 fold change was 0.042 (inactive).
BCKDHB (UniProt P21953): the log2 fold change is -0.055 (inactive).
For the target CDC45 isoform 3 (UniProt O75419), the log2 fold change was -0.009 (inactive).
BUD23 isoform 3 (UniProt O43709): the log2 fold change is 0.07 (inactive).
Take CARD9 (UniProt Q9H257): the log2 fold change is -0.053 (inactive).

Compound in a further experiment: C[C@H](C1=CC=C(C=C1)C(=O)NC2=C3C=CNC3=NC=C2)N
The experiment is described as above. The procedure, abridged: as §1
On to BRD4 (UniProt O60885), for which the log2 fold change was -0.06 (inactive).
In the case of CAMKK1 isoform 2 (UniProt Q8N5S9), the log2 fold change is 0.032 (inactive).
Still for that read-out and setting: as for ATG13 isoform 2 (UniProt O75143), the figure is -0.271 (active); as for ATAD1 (UniProt Q8NBU5), -0.081 (inactive); as for BSDC1 (UniProt Q9NW68), -0.052 (inactive).
Regarding ATP5PF isoform 2 (UniProt P18859), the log2 fold change was 0.591 (active).
The same measure, in the same setting: the result for CAD (UniProt P27708) reads -0.024 (inactive).
For CHCHD2 (UniProt Q9Y6H1), the log2 fold change is 0.044 (inactive).
In the case of CHCHD4 isoform 2 (UniProt Q8N4Q1), the log2 fold change was -0.316 (inactive).
Still for that read-out and setting: as for CCNC (UniProt P24863), the figure is 0.075 (inactive); as for CELF2 isoform 3 (UniProt O95319), 0.104 (inactive); as for CEP120 (UniProt Q8N960), -0.105 (inactive).
As for CCDC25 (UniProt Q86WR0), the log2 fold change was 0.487 (active).
On to CELF1 isoform 4 (UniProt Q92879), for which the log2 fold change is 0.021 (inactive).
With BNIP1 (UniProt Q12981), the log2 fold change was 0.273 (inactive).
The same measure, in the same setting: the result for CHD5 (UniProt Q8TDI0) reads 0 (inactive); that for ATP2B4 (UniProt P23634), -0.166 (inactive).
Turning to CANX isoform 2 (UniProt P27824), the log2 fold change is -0.037 (inactive).
Consider BCKDK (UniProt O14874), for which the log2 fold change is -0.038 (inactive).
On to CCAR2 (UniProt Q8N163), for which the log2 fold change was -0.009 (inactive).
As for CDC40 (UniProt O60508), the log2 fold change was -0.027 (inactive).
Turning to CDK5RAP2 (UniProt Q96SN8), the log2 fold change was -0.032 (inactive).
CD63 (UniProt P08962): the log2 fold change is -0.415 (active).
The same measure, in the same setting: as for ATR (UniProt Q13535), the figure is -0.158 (inactive); as for CCDC47 (UniProt Q96A33), -0.012 (inactive); as for CCNA2 (UniProt P20248), -0.092 (inactive).
Still for that read-out and setting: the result for CHD4 isoform 2 (UniProt Q14839) reads -0.05 (inactive).
Turning to CENPQ (UniProt Q7L2Z9), the log2 fold change was -0.226 (inactive).
For the target BLM (UniProt P54132), the log2 fold change is 0.192 (inactive).
On the same count and under the same terms, as for ATP6V0A2 (UniProt Q9Y487), the figure is -0.227 (active); as for BTAF1 (UniProt O14981), -0.137 (inactive).
As to CDC42EP4 (UniProt Q9H3Q1), the log2 fold change was -0.047 (inactive).
The same measure, in the same setting: the result for BMS1 (UniProt Q14692) reads -0.018 (inactive); that for CDK9 isoform 2 (UniProt P50750), 0.066 (inactive).
Still for that read-out and setting: the result for C12orf45 (UniProt Q8N5I9) reads -0.269 (active); that for BCKDHB (UniProt P21953), 0.083 (inactive); that for CDC45 isoform 3 (UniProt O75419), 0.023 (inactive).
The same measure, in the same setting: as for BUD23 isoform 3 (UniProt O43709), the figure is -0.305 (active); as for CARD9 (UniProt Q9H257), -0.016 (inactive).
